Dicer inh = blocks human Dicer maturation of pre-miR-21; z-score at 25 µM; cat-ELCCA pre-miR-21 Dicer processing, chemiluminescence; active compounds read high; 47,000 compounds, 6% hits; in the data active = z-score above about 3, passing the limit was not always enough;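 note: plate controls were vehicle for no effect and no enzyme for full effect; higher signal means more uncleaved substrate so more Dicer inhibition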
Starred values were filed as active, the others as inactive. The sample as a whole holds a higher share of hits than the screen did.

SMILES	Dicer inh
COc1cc(OCc2ccccc2)ccc1CN1CCC(c2ccccc2OC)CC1	-0.82
FC(F)(F)c1cccc(NC(=S)NCCNc2nccc(C(F)(F)F)n2)c1	-1.3
O=C(O)c1ccc(-n2nnnc2SCc2cccc(Br)c2)cc1	4.9*
CCCCOC(=O)C1C2C=CC3(CN(Cc4ccccc4)C(=O)C13)O2 (stereo not drawn)	0.77
Cc1cc(NC(=O)CCC(=O)O)no1	0.21
CCOC(=O)c1c(C)oc2ccc(OCC(N)=O)cc12	3
Cc1coc(C)c1C(=O)CC1(O)C(=O)N(CCc2ccccc2)c2ccc(Br)cc21 (stereo not drawn)	-0.43
Cc1c(Cl)cccc1-n1c(CCc2nc(-c3ccc(Cl)cc3)no2)n[nH]c1=S	-1.6
Cc1nn2c3c(cnc2c1-c1ccc(F)cc1)C(=O)CC(c1cccs1)C3 (stereo not drawn)	4.2*
CC(C)CSc1nnc2sc3ccccc3n12	-1.1
CN1C(=O)CC(NCc2ccc3c(c2)OCO3)C1=O (stereo not drawn)	-0.41
Cn1c(SCc2ccc(-c3csnn3)cc2)nnc1C(F)(F)F	-1.1
CCc1c(C)nc(N2CCOCC2)[nH]c1=O	-0.93
Cc1nn(-c2ccccc2)c(C)c1-c1ccccc1O	0.59
Nc1nc(N2CCCCC2)ncc1S(=O)(=O)c1ccc(Cl)cc1	0.72
CCCN1C(=O)C(=O)c2ccccc21	-0.36
N#Cc1c(-c2ccccc2)c(-c2ccccc2)nn(CC(=O)N/N=C/c2cccs2)c1=O	-0.43
Nc1cc(=O)[nH]c2nnc(SCc3ccccc3Cl)n12	2.5
COC(=S)NC(=O)/C=C/c1ccccc1	3.5*
CC(C)(C)c1ccc(S(=O)(=O)N(C(=O)c2cccnc2)c2ccc3oc(=O)sc3c2)cc1	4.6*
O=C(Oc1nsnc1N1CCOCC1)N1CCCCC1	1.5
CCOC(=O)N/N=C(\C)c1cccc([N+](=O)[O-])c1	-0.86
Cn1cc(Br)c(NC(=O)/C=C\C(=O)O)n1	-1.8
Brc1ccc2c(c1)CN(C1CCCCC1)CO2	1.5
O=C(C1=NNCC1c1ccccc1)c1ccc2ccccc2c1 (stereo not drawn)	4.3*
SMILES	Dicer inh
COC(=O)c1c(NC(=O)c2cc(OC)cc(OC)c2)sc2c1CCC2	0.77
CCOc1ccc(OCCSc2nc(C)cc(=O)[nH]2)cc1	0.06
COc1ccc(-c2ncnn2-c2sc3c(c2C#N)CCCC3)cc1OC	-5
CSc1ccc(C2c3c(oc4ccc(C)cc4c3=O)C(=O)N2c2ccccn2)cc1 (stereo not drawn)	-0.25
O=C(Cn1c(=O)oc2ccccc21)Nc1nncs1	-0.26
Cc1ccc(S(=O)(=O)NC2=NCN(Cc3ccccc3)CN2)cc1	4.6*
CC(C)(C)c1ccc(N2C(=O)CC(C/C=C/c3ccccc3)C2=O)cc1 (stereo not drawn)	4.7*
COc1ccc2c(c1)CCC1C2=NN(C)C1c1ccc(C(C)C)cc1 (stereo not drawn)	1.1
COc1ccc(C2C(C#N)=C(N)Oc3cc(O)ccc32)cc1C (stereo not drawn)	-0.6
Cc1onc(-c2c(Cl)cccc2Cl)c1N	-1
CCOC(=O)NC(=S)NCc1ccco1	-0.43
O=C(CSc1nc(O)cc(=O)n1-c1ccccc1F)N1CCc2ccccc21	5.5*
Cc1cc(C)c(C#N)c(Nc2ccccc2C)n1	0.71
COc1ccc(Br)c(C(=O)NN)c1	0
CCOC(=O)NC1=C(C#N)C=Nc2ccccc2N1	23*
CC1=C(C(=O)OC(C)C)C(c2ccc3c(c2)OCO3)C2=C(CCCC2=O)N1 (stereo not drawn)	0.26
CCCCN1C(=O)C2(/C(=C(/O)c3ccc(Cl)cc3)C(=O)C(=O)N2CCCOC)c2ccccc21 (stereo not drawn)	0.62
O=C(Nc1ncc(Cc2ccc(F)cc2)s1)c1ccc(Br)cc1	4.1*
C/C(=N\NC(=O)c1ccc(C(F)(F)F)cc1)c1ccccc1O	0.92
Cc1nc(-c2ccc(-c3ccccc3)cc2)cs1	0.49
CN(C)c1ccc(C(=O)CC2(O)C(=O)N(Cc3ccc(Cl)cc3)c3ccccc32)cc1 (stereo not drawn)	-1.7
CCCC(=O)c1cc2cc(Br)cc(Br)c2oc1=O	-0.04
O=C(O)CSC1(SCC(=O)O)CCCCCC1	2.3
Cc1cc(C)nc(N2N=C(CSc3nnnn3-c3ccccc3)CC2=O)n1	-1.5
O=C(COc1ccccc1Br)Nc1nccs1	2.1
Cn1nc(C(C)(C)C)cc1NC(=O)Nc1ccc(OCc2ccccc2)cc1	4.3*
COC(=O)c1sc(N2CCCC2)c(S(=O)(=O)C(C)C)c1N	-0.38

From PubChem BioAssay
